An excerpt weighted towards active compounds, which were near 1.8% of everything screened.
LYPLA2 counter – blocks human lysophospholipase 2, a PME1 counter-screen | O95372 | recombinant LYPLA2, FP-Rh probe fluorescence polarization | inhibition, % at 5.9 µM | hit rate 0.38% among 320,000 | AID 2177;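 active = inhibition above the screen-wide mean plus 3 SD, limit set per campaign, cut at about 26% in these data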;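 note: 0% = LYPLA2 with DMSO and 100% = wells lacking LYPLA2 enzyme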
GSTO1 inh – counter-screen for RBBP9 inhibitors: inhibitors of human GSTO1; P78417; recombinant GSTO1, activity-based probe fluorescence polarization; inhibition, % at 5.96 µM; hit rate 1.1% among 300,000; AID 1974;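 active = inhibition above the campaign mean inhibition plus 3 SD, cut at about 35% in these data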;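 note: 0% = GSTO1-1 with DMSO and 100% = wells lacking GSTO1-1 enzyme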
Target sequence (P78417 whole entry, looked up): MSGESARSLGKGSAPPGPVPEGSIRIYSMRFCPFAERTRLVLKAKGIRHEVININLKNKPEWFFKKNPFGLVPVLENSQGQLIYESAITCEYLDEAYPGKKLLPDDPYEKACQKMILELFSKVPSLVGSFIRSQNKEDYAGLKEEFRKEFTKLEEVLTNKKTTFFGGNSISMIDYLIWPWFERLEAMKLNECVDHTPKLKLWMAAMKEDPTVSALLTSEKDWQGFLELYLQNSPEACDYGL
PAD4 inh – inhibitors of human PAD4 | recombinant PAD4, RCA probe fluorescence polarization | inhibition, % at 6.36 µM | Q9UM07 | hit rate 0.41% among 330,000;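 active = percent inhibition above a cutoff equal to the mean of all tested compounds plus 3 SD, cut at about 15% in these data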;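 note: 0% = PAD4 with RCA probe and DMSO and 100% = probe without PAD4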
LYPLA1 counter – counter-screen for PME1 inhibitors: inhibitors of human LYPLA1; hit rate 0.16% among 320,000; inhibition, % at 5.9 µM; recombinant LYPLA1, FP-Rh probe fluorescence polarization;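 active = inhibition above the mean of all tested compounds plus 3 SD, set per campaign, cut at about 14% in these data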;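 note: inhibitors block serine hydrolase probe labeling of LYPLA1 so polarization falls; 0% = enzyme with DMSO and 100% = wells lacking LYPLA1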
Target sequence (O75608 whole entry, looked up): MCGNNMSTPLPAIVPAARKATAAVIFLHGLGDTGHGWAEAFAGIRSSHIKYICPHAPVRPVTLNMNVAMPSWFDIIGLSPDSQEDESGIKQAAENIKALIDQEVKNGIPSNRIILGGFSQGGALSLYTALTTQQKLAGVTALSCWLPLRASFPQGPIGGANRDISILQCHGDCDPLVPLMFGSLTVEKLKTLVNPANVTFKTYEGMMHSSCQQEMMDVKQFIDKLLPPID
Fam108B counter – blocks mouse Fam108B hydrolase in RBBP9 counter-screen | recombinant Fam108B, FP-Rh probe fluorescence polarization | inhibition, % at 9.51 µM | hit rate 0.33% among 300,000 | AID 1947;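 active = inhibition above the screen mean inhibition plus 3 SD, computed separately per campaign, cut at about 18% in these data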;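 note: inhibitors lower polarization as less probe binds the enzyme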
PME-1 inh – blocks human protein phosphatase methylesterase 1; recombinant PME-1, FP-Rh probe fluorescence polarization; inhibition, % at 5.9 µM; Q9Y570; hit rate 0.53% among 320,000;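 active = inhibition above the campaign mean of all compounds plus 3 SD, cut at about 26% in these data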;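 note: competitive labeling of PME-1 active site by serine hydrolase directed probe; 0% = PME-1 with DMSO and 100% = wells lacking PME-1 enzyme; inhibitors block probe labeling so polarization falls and inhibition rises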
GSTO1 confirm – confirmation of human GSTO1 inhibitors. recombinant GSTO1, probe fluorescence polarization. hit rate 54% among 2,400. inhibition, % at 5.96 µM. shares compounds with GSTO1 inh;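 active = inhibition above the primary screen's cutoff, its mean inhibition plus 3 SD, cut at about 35% in these data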;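 note: loss of polarization as inhibitors block binding of rhodamine sulfonate ester activity probe; 0% = GSTO1 with DMSO and 100% = wells lacking GSTO1 enzyme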
GSTO1 recomb ABPP – inhibitors of recombinant human GSTO1 | shares compounds with GSTO1 inh | gel ABPP SE-Rh probe fluorescence | AID 463110 | inhibition, % at 1 µM | hit rate 30% among 130;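 active = inhibition of the enzyme GSTO1 above about 75%, limit read from the data; inactive = inhibition below that limit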
The depositor's hits bear a star; . = not tested or not shown.

SMILES | LYPLA2 counter | GSTO1 inh | PAD4 inh | LYPLA1 counter | Fam108B counter | PME-1 inh | GSTO1 confirm | others
CCOC(=O)C1CCN(C2=C(NS(=O)(=O)c3ccc(Br)cc3)C(=O)c3ccccc3C2=O)CC1 | 8 | 45* | -5 | 0 | 3 | 19 | 14
N#CCSc1nnc(-c2sc3ccccc3c2Cl)o1 | 3 | 40* | -5 | -3 | -9 | 4 | 33
O=C(NC1CCCCC1)Oc1cc2oc(=O)sc2cc1Br | 4 | 51* | -3 | 4 | 1 | 2 | 14
COC(=O)CCC(=O)OC1(C)C(=O)C2=CN(CCCOC(C)C)C(c3ccc(OC)cc3)=CC2=C(Br)C1=O (stereo not given) | -3 | 52* | 9 | -4 | 1 | -4 | 65*
N#C/C=C/N1CCC(Cc2ccccc2)CC1 | -1 | 18 | 1 | 3 | 2 | -3 | .
CCOC(=O)/C=C/C(=O)OCc1csc(CC(=O)Nc2ccccc2C)n1 | -4 | 11 | -4 | -8 | -6 | -11 | .
COC(=O)\C(C(C)=O)=C(/C=C/C=C/C=C/N(C)C)N(C)C | 2 | 38* | 4 | 0 | 1 | -9 | -44
O=C1CCC(C(=O)N2CCSCC2)CN1CCc1cccc(F)c1 (stereo not given) | 2 | 5 | 3 | -4 | -3 | 2 | .
COC(=O)c1cc(NCc2c(F)cccc2Cl)ccc1N1CCOCC1 | 7 | 4 | -1 | 1 | 4 | 0 | .
Cc1ccc(OC(=O)CCC(=O)Nc2ccc(C)c(C)c2)cc1 | -4 | 3 | -2 | 1 | 0 | 0 | .
Cc1nn(C)c2ncc(C(=O)c3ccccc3O)cc12 | 6 | 0 | 2 | 11 | -2 | 5 | .
Cc1nc2ccccc2c(=O)n1/N=C/c1c(O)ccc2ccccc12 | 4 | 63* | -6 | -5 | -2 | 0 | 3
O=C(CCl)c1ccc2c(c1)CCN2C(=O)C1CCCCC1 | -6 | 42* | 0 | -1 | 3 | 0 | 64*
O=c1cc(CN2CCOCC2)c2ccc(O)c(O)c2o1 | -3 | 14 | -2 | 0 | -4 | -2 | .
CCn1c(O)c(N=NC(=O)c2ccc(CSc3nncn3C)cc2)c2ccccc21 | -1 | -2 | -1 | 0 | 3 | 2 | .
CC(=O)NN1C(=O)/C(=C\c2ccc(Br)o2)SC1=S | -16 | 69* | -33 | -13 | 4 | -28 | 79*
Cc1cc2nc(CCl)cc(=O)n2[nH]1 | -4 | 104* | 3 | -1 | 4 | 1 | 93* | GSTO1 recomb ABPP=54
C=CCN1C=C2C(=O)C(C)(OC(=O)CCC(=O)OC)C(=O)C(Br)=C2C=C1c1ccc(OC)cc1 (stereo not given) | 8 | 61* | -6 | 10 | 5 | 6 | 69*
COc1ccc(C2CC(=O)N(C)c3ccccc3S2)cc1 (stereo not given) | 5 | 47* | 1 | 8 | 0 | -1 | 2
COc1cc(-c2nnc(SCc3cc(=O)oc4cc(O)c(O)cc34)o2)cc(OC)c1OC | 3 | 59* | 2 | -4 | 6 | -12 | 39*
COc1ccc(CCn2c(NN)nc3c2c(=O)[nH]c(=O)n3C)cc1 | 0 | 41* | -4 | -3 | 0 | 9 | 8
Nc1cc(-c2ccncc2)c[nH]c1=O | 6 | 42* | 0 | 5 | -3 | -6 | 7
c1cc2c3c(cccc3c1)NC1(CCCCCC1)N2 | -3 | 53* | 0 | -6 | 3 | 2 | 21
COc1ccc2nc(-c3ccccc3)cc(OC)c2c1 | -5 | -5 | -5 | 1 | -4 | -3 | .
O=C(N/N=C/c1ccc([N+](=O)[O-])cc1)c1ccccc1OCc1ccccc1 | 4 | -6 | -5 | 3 | -7 | 9 | .
CCCCCCSc1nsc(NC(=O)CCC)n1 | -4 | 1 | -2 | -5 | -1 | 3 | .
Cc1nn(C(=O)c2nn(C)cc2[N+](=O)[O-])c(C)c1Cl | 0 | -2 | -3 | 3 | -1 | 2 | .

Source: PubChem BioAssay
